The structures appear in SMILES notation. Among all 68,000 compounds or so, about 2,700 (4%) showed an effect of 50% or more. Many of the other results were omitted from the sample, so strong results are more common in it than they were.

The test system of the assay is Plasmodium berghei. The assay can be described thus: Screen against P. berghei liver stage (PbLuc), transformed with Luciferase, at 2uM. It is filed as functional, HepG2. To be noted: tested at 2 uM.
Turning to `Cc1nn(C)c(C)c1C(=O)N1CCN(c2ccncc2Cl)CC1`, the INHIBITION was 4%. In the case of `COc1ccc(C(C)CCNC2CCN(c3ccccn3)CC2)cc1` (configuration not stated) it was 3.2%. In the case of `Cc1nc(-c2cc(C(=O)O)co2)cs1`, the INHIBITION amounted to 9.95%.

For the compound `CC(C)[C@@H]1CN(C(=O)NCc2ccco2)C[C@H]1N(C)C`, the INHIBITION stood at 52.08%. Under `Cc1cc(CN2Cc3ccccc3CC2c2nnc(C)o2)on1` (configuration not stated) stands 21.91%; under `COCCN(Cc1nccs1)C(=O)c1c(C)cc(C)[nH]c1=O`, -1.63%; under `O=C(NCCCn1ccnc1)N1CCCC1c1ccncc1` (configuration not stated), -1.27%.

For `Cc1nc(C(=O)N2CCCCC2)nn1-c1ccccc1Cl`, the INHIBITION amounted to 60.09%.

For the compound `Cn1cc(Cl)c(C(=O)N2CCCN(C3Cc4ccccc4C3)CC2)n1`, the INHIBITION is recorded as -18.65%. In the case of `CC(C)c1ccc(OCCC(=O)N2CCCC(C(N)=O)C2)cc1` (configuration not stated) it was 52.47%; in that of `COC(=O)[C@@H]1Cc2ncn(C)c2CN1S(=O)(=O)c1cccs1`, 51.81%. In the case of `Cc1ccc(C)c(OC(C)C(=O)Nc2cccnc2)c1` (configuration not stated) it was 1.42%. As for `CNC(=O)CS(=O)(=O)C1CCN(S(=O)(=O)c2cccc(Cl)c2C)CC1`, the INHIBITION was -52.21%. For `O=C1CCCc2[nH]c(=O)c(C(=O)N(CC3CCCCC3)C3CC3)cc21`, the INHIBITION is listed as 67.44%.

`CCc1nc(CS(=O)(=O)Cc2noc(C3CC3)n2)cs1`: the INHIBITION is on record as -18.58%. In the case of `Cc1ccc(CC(=O)N2CCCCC2c2nc(C)cs2)cn1` (configuration not stated) it was -39.92%; in that of `O=C(c1ccccc1)N1CCN(CC2CCOc3ccccc3C2)CC1` (configuration not stated), 1.88%. Consider `CCOc1ccccc1CC(=O)N1C[C@@H](C(=O)O)[C@H](c2ccncc2)C1`, for which the INHIBITION came to -36.68%. As for `CS(=O)(=O)CCCN(CCc1cccc(F)c1)C1CC1`, the INHIBITION came to 7.36%. Turning to `CC(C)NC(=O)N1CCC[C@H]1C(=O)NCCCc1cccc(F)c1`, the INHIBITION is -22.24%. Consider `COCC1CCCN(C(=O)c2ccccc2NCc2cccnc2)C1` (configuration not stated), for which the INHIBITION is given as 22.39%.

With `CC(Cn1ccnc1)NC(=O)NCCc1ccc2c(c1)OCCO2` (configuration not stated), the INHIBITION turned out to be -14.3%. Consider `CC(C)NC(=O)N1CCC2(CC1)C(=O)NCCN2Cc1ccccc1`, for which the INHIBITION was 5.69%. In the case of `COc1ccccc1OCCC(=O)N1CCCC1Cn1cc(C)cn1` (configuration not stated) it was -14.11%. In the case of `CNC(=O)c1cc2c(nc1NC(C)C)CCN(C(=O)NC(C)C)CC2` it was 54.06%; in that of `O=C(c1ccccc1F)N1CCN(c2ccc(-n3cccc3)nn2)CC1`, -17.9%. In the case of `CN(C)C(=O)CN1CC=C(c2cnn(Cc3ccccc3)c2)CC1` it was 21.95%; in that of `Nc1cc(O)nc(CCNC(=O)CC[C@@H]2CCCN3CCCC[C@H]23)n1`, 26.81%; in that of `CC(C(=O)N1CCN(c2ccc(F)cc2)CC1)n1ccnc1` (configuration not stated), -20.89%.

With `Cc1cc(-c2ccc(C(C)N3CCCCC3)cc2)cnc1N` (configuration not stated), the INHIBITION was found to be 69.99%. With `COC[C@@]12CCO[C@@H]1CCN(C(=O)Cc1ccc(C)cc1)C2`, the INHIBITION is recorded as 11.37%. Take `Cc1ncc(CN2CCCC(c3nc4ccccc4n3C(C)C)C2)s1` (configuration not stated): the INHIBITION is given as 61.57%. As to `COCC(NC(=O)c1ccco1)c1cccc(C(F)(F)F)c1` (configuration not stated), the INHIBITION came out at 39.45%. In the case of `O=C(CN1CC(c2nc(C3CC3)no2)C1)N1CCOCC1`, the INHIBITION was found to be 56.9%. Under `Cc1cc(C)c2c(OCC(=O)N(C)CC(=O)NC(C)C)nn(C)c2n1` stands 44.95%; under `Cc1ncsc1CCN(C)C(=O)CN1CCCCCC1=O`, 24.36%; under `CS(=O)(=O)CCN(Cc1cccc(O)c1)C1CCC(O)CC1` (configuration not stated), 50.4%.

For the compound `Cc1nn(C)c2cnn(CCCNS(=O)(=O)Cc3ccccc3)c12`, the INHIBITION is recorded as -12.73%.

In the case of `Cc1ccccc1-n1nc(C)c(CN(C)C(C)Cc2ccccn2)c1C` (configuration not stated), the INHIBITION turned out to be -74.1%. In the case of `NC(=O)CCC1CCCN(Cc2cnc(N3CCCCC3)nc2)C1` (configuration not stated), the INHIBITION was 44.23%. In the case of `O=C(NCC1CC1)C1CCC2(CCN(C(=O)c3ccoc3)CC2)O1` (configuration not stated), the INHIBITION was 36.99%.

For `O=C1O[C@@H]2CN(C3CCOCC3)C[C@@H]2N1CCCc1ccc(F)cc1`, the INHIBITION is on record as -23.46%. Under `c1cncc(COCC2CNCc3nccn3C2)c1` (configuration not stated) stands 38.49%; under `Cc1ccccc1[C@@H]1CN(CCOCCO)C[C@H]1C(=O)O`, 35.46%; under `CC(C)c1nnc2n1CCN(Cc1ccc3c(c1)OCO3)CC2`, -21.23%.

Turning to `CCOc1ccc(Oc2cc(N)ccn2)cc1`, the INHIBITION came to 4%. `O=C(O)[C@]12CCCN(Cc3ccsc3)C[C@H]1CN(c1ccccn1)C2`: the INHIBITION stood at 27.73%.

As for `Cc1ccc2c(c1)CN(C(=O)C1CCCCC1)C(CN(C)C)CO2` (configuration not stated), the INHIBITION came to 38.1%.

As for `C[C@H]1C[C@@H]2CCN(Cc3ccccn3)C[C@H]2O1`, the INHIBITION is 0.78%. Turning to `Cc1n[nH]cc1C(=O)NCc1cccnc1N1CCc2ccccc2C1`, the INHIBITION is listed as 18.63%. In the case of `CCSCc1cccc(NC(=O)N(C)Cc2ncnn2C)c1` it was 72.05%; in that of `COc1ccc(C(C)NCc2c[nH]nc2C)cc1Br` (configuration not stated), -8.5%.
